# Test results taken from PubChem BioAssay (Tox21).
# Several values for one entry are separate records, joined by “and”; a condition that tells them apart may be missing. Equal values may be shown once. Records with an inconclusive call do not appear. A call without a number means that no potency is given here. More than one record can exist for a structure, and the calls need not agree. Activity calls are given as the source filed them. Unless noted, calls follow the shape of the dose curve; as a rule, active = well fitted curve in the direction sought with a large enough effect in the repeat runs; inconclusive = weak or mixed curves; inactive = no such curve, though single readings can be large; an effect the other way counts as inactive or inconclusive.
# Columns and labels:
# [1] = qHTS assay to identify small molecule antagonists of the retinoid acid receptor (RAR) signaling pathway - cell viability counter screen (AID 1159551); also: nearly all actives have a fitted effect of over 35% in size
# Procedure, shortened: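 C3RL4 RARE-luciferase line; cpds + retinol 1 uM final, 6 h, 37 C/5% CO2; CellTiter-Glo ATP luminescence, 30 min RT.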
# [2] = qHTS assay to identify small molecule antagonists of the retinoic acid receptor (RAR) signaling pathway (AID 1159552; also: nearly all actives have a fitted effect of over 50% in size)
# Procedure, shortened: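 Quantitative HTS in C3RL4 RARE-luciferase reporter cells. Compounds were added with 1 uM (final) retinol; luminescence was read after 6 hr.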
# [3] = qHTS assay to identify small molecule agonists of the retinoic acid receptor (RAR) signaling pathway (AID 1159553)
# Procedure, shortened: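 RARE-luc C3RL4 cells; overnight attachment 37 C/5% CO2; compound (DMSO) 6 hr; luciferase reagent, 30 min RT; luminescence read-out.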
# [4] = qHTS assay to identify small molecule antagonists of the estrogen related receptor (ERR) signaling pathway from Tox21 library - cell viability counter screen (AID 1224834); also: nearly all actives have a fitted effect of over 30% in size; also: potency is read from the fitted curve at half-maximal effect
# Procedure, shortened: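 Multiplexed viability counter screen in ERR cells: 17.5 h compound exposure at 37 C, CellTiter-Fluor added, 30 min at 37 C/5% CO2, fluorescence read.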
# [5] = qHTS assay to identify small molecule agonists of the constitutive androstane receptor (CAR) signaling pathway - cell viability counter screen (AID 1224836); also: nearly all actives have a fitted effect of over 45% in size; also: potency is read from the fitted curve at half-maximal effect
# Procedure, shortened: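 Counter screen multiplexed with the CAR reporter readout: HepG2 cells co-transfected with hCAR and the CYP2B6-2.2kb construct receive a 15-concentration compound series and 0.75 uM PK11195 (final), then CellTiter-Fluor fluorescence is read after 23 h.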
# [6] = qHTS assay to identify small molecule antagonists of the constitutive androstane receptor (CAR) signaling pathway - cell viability counter screen (AID 1224837); also: nearly all actives have a fitted effect of over 45% in size; also: potency is read from the fitted curve at half-maximal effect
# Procedure, shortened: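 Read-out: CellTiter-Fluor fluorescence after 23 hr at 37 C/5% CO2. Cells: HepG2 double-stable for hCAR and CYP2B6-2.2kb. Compounds tested at 15 concentrations in the presence of CITCO, final concentration 50 nM.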
# [7] = molecular target: Nuclear receptor subfamily 1 group I member 3 (Homo sapiens) (UniProt Q14994); assay: qHTS assay to identify small molecule antagonists of the constitutive androstane receptor (CAR) signaling pathway (AID 1224838);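 also: HepG2 cells stably expressing hCAR with CYP2B6 luciferase reporter stimulated by CITCO; nearly all actives have a fitted effect of over 40% in size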; also: potency is read from the fitted curve at half-maximal effect
# Nuclear receptor subfamily 1 group I member 3 (Homo sapiens), sequence (Q14994 whole entry, looked up): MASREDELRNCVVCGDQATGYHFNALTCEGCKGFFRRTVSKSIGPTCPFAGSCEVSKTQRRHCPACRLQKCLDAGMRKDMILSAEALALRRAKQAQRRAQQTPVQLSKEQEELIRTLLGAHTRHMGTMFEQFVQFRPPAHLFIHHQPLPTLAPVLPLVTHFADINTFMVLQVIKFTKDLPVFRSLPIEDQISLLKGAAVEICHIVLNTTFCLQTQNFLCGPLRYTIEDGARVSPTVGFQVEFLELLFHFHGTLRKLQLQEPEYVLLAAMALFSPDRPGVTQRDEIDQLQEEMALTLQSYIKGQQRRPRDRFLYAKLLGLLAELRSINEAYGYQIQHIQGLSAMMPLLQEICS
# Procedure, shortened: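 Read-out: ONE-Glo luciferase luminescence after 30 min at room temperature. HepG2-CYP2B6-hCAR double-stable cells, compounds in 15-point titration plus 50 nM CITCO final, 24 h at 37 C/5% CO2.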
# [8] = molecular target: Nuclear receptor subfamily 1 group I member 3 (Homo sapiens) (UniProt Q14994); assay: qHTS assay to identify small molecule agonists of the constitutive androstane receptor (CAR) signaling pathway (AID 1224839); also: series mostly up to about 92 µM; nearly all actives have a fitted effect of over 15% in size
# Procedure, shortened: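 A 15-concentration quantitative screen uses HepG2 cells co-transfected stably with human CAR and CYP2B6-2.2kb reporter. Treatment lasts 24 h with 0.75 uM PK11195 final present; ONE-Glo luminescence is the signal.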
# [9] = qHTS assay to identify small molecule antagonists of the estrogen related receptor signaling pathway with the pleiotropic PPARgamma coactivator (PGC) from Tox21 10K library - cell viability counter screen (AID 1224840; active = well fitted cell-killing curve with a large enough effect in the repeat runs, not every such curve was filed as active; also: nearly all actives have a fitted effect of over 40% in size; also: potency is read from the fitted curve at half-maximal effect)
# Procedure, shortened: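 Fluorescence read-out of CellTiter-Fluor viability reagent, added after cells had been exposed to compound in DMSO for 17.5 h at 37 C; 30 min development at 37 C/5% CO2. Cells: PGC/ERR line, 2,000/well.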
# [10] = qHTS assay to identify small molecule agonists of the estrogen related receptor signaling pathway with the pleiotropic PPARgamma coactivator (PGC) from Tox21 10K library (AID 1224842); also: nearly all actives have a fitted effect of over 15% in size
# Procedure, shortened: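 PGC/ERR reporter cell line, 2,000 cells per well, incubated 6 h at 37 C before 23 nL compound in DMSO was added. After 18 h at 37 C, One-Glo luminescence read following 30 min at room temperature.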
# [11] = qHTS assay to identify small molecule agonists of the RXR signaling pathway - cell viability counter screen (AID 1159529); also: potency is read from the fitted curve at half-maximal effect; nearly all actives have a fitted effect of over 50% in size
# Procedure, shortened: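 Cell viability is measured by CellTiter-Glo luminescence, 30 min at room temperature, in wells already read for beta-lactamase. Engineered HEK 293T cells (RXR-alpha-UAS-bla) are dosed 16 hr at 37 C. Tetraoctyl ammonium bromide serves as positive control.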
# [12] = molecular target: Luciferin 4-monooxygenase (Photinus pyralis) (UniProt P08659); assay: qHTS assay to identify small molecule inhibitors of firefly luciferase (AID 1224835); also: series mostly up to about 120 µM; nearly all actives have a fitted effect of over 25% in size
# Luciferin 4-monooxygenase (Photinus pyralis), sequence (P08659 whole entry, looked up): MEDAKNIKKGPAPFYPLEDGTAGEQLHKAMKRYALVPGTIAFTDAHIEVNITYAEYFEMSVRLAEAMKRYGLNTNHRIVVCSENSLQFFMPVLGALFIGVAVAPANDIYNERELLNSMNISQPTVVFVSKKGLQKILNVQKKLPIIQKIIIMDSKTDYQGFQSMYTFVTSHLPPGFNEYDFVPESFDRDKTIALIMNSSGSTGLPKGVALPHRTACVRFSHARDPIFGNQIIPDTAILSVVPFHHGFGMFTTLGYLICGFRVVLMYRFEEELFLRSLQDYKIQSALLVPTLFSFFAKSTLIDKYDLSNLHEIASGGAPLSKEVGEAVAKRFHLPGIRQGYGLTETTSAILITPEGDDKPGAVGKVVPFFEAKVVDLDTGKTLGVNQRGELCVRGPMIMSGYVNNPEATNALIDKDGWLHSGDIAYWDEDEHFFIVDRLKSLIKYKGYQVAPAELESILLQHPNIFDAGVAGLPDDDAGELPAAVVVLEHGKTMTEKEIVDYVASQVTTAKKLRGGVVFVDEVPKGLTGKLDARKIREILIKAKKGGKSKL
# Procedure, shortened: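 Biochemical qHTS: compounds run as interplate titrations against purified firefly enzyme, with D-luciferin and ATP each at its KM concentration. Light output recorded by CCD imaging.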
# [13] = molecular target: Thyrotropin receptor (Homo sapiens) (UniProt P16473); assay: qHTS assay to identify small molecule agonists of the thyroid stimulating hormone receptor (TSHR) signaling pathway (AID 1224843; calls by dose curve; also: potency is read from the fitted curve at half-maximal effect; nearly all actives have a fitted effect of over 45% in size)
# Thyrotropin receptor (Homo sapiens), sequence (P16473 whole entry, looked up): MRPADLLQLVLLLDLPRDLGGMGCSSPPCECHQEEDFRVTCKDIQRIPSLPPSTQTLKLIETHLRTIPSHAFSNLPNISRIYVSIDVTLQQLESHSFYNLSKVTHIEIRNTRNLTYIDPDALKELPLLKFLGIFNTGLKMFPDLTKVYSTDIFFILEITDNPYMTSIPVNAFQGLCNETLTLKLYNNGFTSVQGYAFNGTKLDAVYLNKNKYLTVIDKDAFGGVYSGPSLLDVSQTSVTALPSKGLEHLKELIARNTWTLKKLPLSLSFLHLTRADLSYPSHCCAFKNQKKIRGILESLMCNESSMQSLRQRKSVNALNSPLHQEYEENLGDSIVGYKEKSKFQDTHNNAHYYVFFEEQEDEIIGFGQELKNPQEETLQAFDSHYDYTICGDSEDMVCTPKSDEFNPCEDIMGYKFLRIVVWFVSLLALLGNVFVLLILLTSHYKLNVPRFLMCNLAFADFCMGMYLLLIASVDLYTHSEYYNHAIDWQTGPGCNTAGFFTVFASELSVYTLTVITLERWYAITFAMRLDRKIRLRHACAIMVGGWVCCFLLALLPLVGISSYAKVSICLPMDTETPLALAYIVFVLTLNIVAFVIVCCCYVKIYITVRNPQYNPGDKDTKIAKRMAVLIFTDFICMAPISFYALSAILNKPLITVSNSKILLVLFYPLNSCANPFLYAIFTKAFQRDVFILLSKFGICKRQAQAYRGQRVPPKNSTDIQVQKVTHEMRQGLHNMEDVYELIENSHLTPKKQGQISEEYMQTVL
# Procedure, shortened: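 Agonist-mode screen: TSHR HEK293 cells received test chemicals for half an hour at room temperature, then HTRF cAMP detection reagents for one hour prior to fluorescence measurement. Each chemical ran as a 15-concentration series, triplicated.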
# [14] = qHTS assay to identify small molecule antagonists of the estrogen related receptor (ERR) signaling pathway - cell viability counter screen (AID 1224818); also: series mostly up to about 46 µM
# Procedure, shortened: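 Fluorescence from CellTiter-Fluor, read 30 min after reagent addition at 37 C, measured viability of ERR cells exposed to compounds for 17.5 h. Cells had settled 6 h before dosing.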
SMILES,Potency [1],Potency [2],Potency [3],Potency [4],Potency [5],Potency [6],Potency [7],Potency [8],Potency [9],Potency [10],Potency [11],Potency [12],Potency [13],outcome [14]
CN(C)C1CSSSC1,inactive,inactive,inactive,inactive,inactive,inactive,inactive,inactive,inactive,inactive,,,,
NC(=O)c1ccc(N)nc1,,,,,inactive,inactive,inactive,,inactive,,13.8 µM (active),inactive,,
CC(C)OC(=O)C(O)(c1ccc(Cl)cc1)c1ccc(Cl)cc1,,,,,inactive,inactive,inactive,,inactive,,38.9 µM (active),inactive,48.6 µM (active),
CCCCN(CCCC)C(=S)[S-].CCCCN(CCCC)C(=S)[S-].[Zn+2],,,,15.3 µM (active),21.7 µM (active),21.7 µM (active),,,13.7 µM (active),,4.36 µM (active),inactive,,
C[C@@H]1O[C@@H](O[C@H]2C[C@@H](O)[C@]3(CO)[C@H]4[C@H](O)C[C@]5(C)[C@@H](C6=CC(=O)OC6)CC[C@]5(O)[C@@H]4CC[C@]3(O)C2)[C@H](O)[C@H](O)[C@H]1O,inactive,inactive,inactive,91.9 nM (active) and 84.1 nM (active),231 nM (active) and 266 nM (active),,146 nM (active) and 168 nM (active),inactive,,,,inactive,,inactive
CCCCCCCCCCCCCCCC[N+](C)(C)C,,,,23.5 µM (active) and 61.1 µM (active) and 18.8 µM (active),54.5 µM (active),54.5 µM (active),,inactive,inactive and 61.1 µM (active),,10.6 µM (active) and 24.5 µM (active) and 12 µM (active),inactive,,
